Screen size: about 420,000 compounds; about 64,000 (15%) were called active. About 27% were inconclusive and are not listed. Calls follow the shape of the dose curve; as a rule, active = well fitted inhibition curve with a large enough effect; inconclusive = small, poorly fitted or top-dose-only effect; inactive = flat fitted curve, though single readings scatter. The list is a sample of the results. Entries that show only a call come without a potency.

Results on 68 compounds are retold here after PubChem BioAssay AID686978 (National Center for Advancing Translational Sciences (NCATS), 2013).
Potency is read from the fitted curve at half-maximal effect.

A short description of this experiment: qHTS for Inhibitors of human tyrosyl-DNA phosphodiesterase 1 (TDP1): qHTS in cells in absence of CPT. Also: nearly all actives have a fitted effect of over 55% in size. To be noted: DT40 Tdp1-/- hTDP1 cells, no CPT, ATP luminescence, 48 h; activity change, negative = growth inhibition: at 46.2 µM (top of the series). The method in brief:
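Seeded 400 DT40-hTDP1 cells/well (vehicle DMSO, no 20 nM CPT); pinned compounds; ≥48 hr at 37 °C; CellTiter-Glo luminescence as viability measure.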
In general terms: qHTS replaces the single test concentration by a dilution series.
As for `COCCCNC(=S)N(Cc1ccccc1)Cc1ccc(F)cc1`, the Potency entry was “inactive”.

On to `COc1ccc(-c2cc(C(=O)NC(Cc3c[nH]c4ccccc34)C(=O)O)c(C)o2)cc1OC` (stereo not drawn), for which the Potency was 29.1 µM (active).

In the case of `CN(Cc1ccccc1)C(=O)[C@@H]1CCCN1C(=O)[C@@H]1CCCN1C(=O)c1c(F)cccc1F`, the Potency result was “inactive”.

Take `Cc1cccc(OCC(=O)Nc2ccc(C(=O)O)cc2NC(=O)COc2cccc(C)c2)c1`: the Potency result is “inactive”.

For `CC(=O)Nc1ccc(S(=O)(=O)NC(C)C(=O)OCC(=O)NC2CCCC2)cc1` (stereo not drawn), the Potency entry was “inactive”.

For `COc1ccc(CNCCCNCc2ccc(OC)c(OC)c2)cc1OC`, the Potency result was “inactive”.

Regarding `Cn1c(=O)c2c(SCC(=O)NCC3CCCO3)nc(CC(C)(C)C)nc2n(C)c1=O` (stereo not drawn), the Potency result is “inactive”. The same measure for `CC(=O)Nc1ccc(S(=O)(=O)N2CCCC2C(=O)O)cc1` (stereo not drawn): “inactive”; for `CS(=O)(=O)c1ccc(-c2nnn(CC(=O)Nc3ccc4c(c3)OCCO4)n2)cc1`: “inactive”. For the compound `O=C(Nc1nc2ccc(S(=O)(=O)N3CCCC3)cc2s1)C1CCCO1` (stereo not drawn), the Potency entry was “inactive”. The value for `Cc1cc(C)nc(NS(=O)(=O)c2ccc(NC(=O)c3cc(=O)c4ccc(C)c(C)c4o3)cc2)n1` was “inactive”; that for `CCCCCn1c(=O)[nH]c2cc(C(=O)Nc3cc(C)cc(C)c3)ccc2c1=O` was 4.61 µM (active). In the case of `C#CCOCCOCCOCCNc1nc(N2CCN(C(=O)Cn3cc(CCO)nn3)CC2)nc(N2CCN(C(=O)Cn3cc(CCCN=C(N)N)nn3)CC2)n1`, the Potency result is “inactive”.

As for `CC(C)(C)n1nnnc1C(c1ccccc1F)N1CCN(C(=O)c2ccco2)CC1` (stereo not drawn), the Potency result was “inactive”.

As for `Cc1csc(=NC(=O)c2ccccc2)n1CCO`, the Potency result is “inactive”.

Consider `Cc1ccc(C)c2c1cc(C)c1nnc(SCC(=O)Nc3cccc(C(=O)O)c3)n12`, for which the Potency entry was “inactive”. For the compound `CCOC(=O)N(Cc1ccccc1)C1CC1`, the Potency entry was “inactive”.

As to `CC(=O)N1CCC2(CCCN(c3ncccn3)C2)CC1`, the Potency result is “inactive”. The same measure for `O=C(NCCCn1ccnc1)c1ccccc1F`: “inactive”; for `CCc1c(-c2ccccc2)nc(N)c(C#N)c1-c1cccs1`: “inactive”; for `Cc1ccc(-n2c3nc(=O)[nH]c(=O)c-3cc3c(Cl)cccc32)cc1`: 0.731 µM (active). In the case of `CC1CCCCC1NC(=O)c1cc(=O)[nH]c2ccccc12` (stereo not drawn), the Potency entry was “inactive”. The value for `CN(CC(=O)Nc1ccccc1Cl)C(=O)c1ccccc1SCC(=O)N1CCCC1` was “inactive”. The same measure for `CCOC(=O)C(=CNc1cccc(C)n1)C(=O)OCC`: “inactive”; for `N[C@H](C(=O)O)c1ccc(C(=O)O)c(O)c1`: “inactive”.

On to `CCOc1ccc(NC(=O)c2ccc(CSc3nnnn3C)cc2)cc1`, for which the Potency result is “inactive”. The value for `COC(=O)C(C)Oc1ccc2c(c1)O/C(=C\c1cccc(Br)c1)C2=O` (stereo not drawn) was “inactive”; that for `COc1ccc(C(=O)Nc2sc(C)c(C)c2CN2CCOCC2)cc1` was 23.1 µM (active). The value for `COc1ccc(OC)c(/C=N/NC(=O)c2ccc[n+](CC(=O)c3ccccc3)c2)c1` was “inactive”; that for `CCOc1ccc(NC(=O)c2ccc(NC(=O)COC(=O)c3ccc(NC(=O)CC#N)cc3)cc2)cc1` was “inactive”; that for `CC1CC(C)(C)CC2(C1)NC(=O)N(CC(=O)Nc1nccs1)C2=O` (stereo not drawn) was “inactive”. As to `Cn1c2ccccc2c2c(C(=O)N3CCN(c4ccc(F)cc4)CC3)cn(C3CCCC3)c(=O)c21`, the Potency is 23.1 µM (active). The value for `CC(=O)Nc1ccc(S(=O)(=O)N2CCSCC2)cc1` was “inactive”; that for `O=C(CN1CCN(c2ccccn2)CC1)NCc1cccs1` was “inactive”. In the case of `O=C(c1cnccn1)N1CCC[C@@]2(CCN(Cc3ccncc3)C2)C1`, the Potency result is “inactive”.

For the compound `O=C(NCCc1cccc(F)c1)C1CCCN(c2nc3ccccc3s2)C1` (stereo not drawn), the Potency is 23.1 µM (active).

For `COc1ncnc2c1N=C1CC(C)(C)CC(N)=C1S2`, the Potency entry was “inactive”.

For the compound `CCC(C(=O)Nc1ncccn1)(C(F)(F)F)C(F)(F)F`, the Potency result was “inactive”. The value for `Nc1nc(SCC(=O)NN(c2ccccc2)c2ccccc2)n[nH]1` was “inactive”. The same measure for `O=C(CNC(=O)c1ccccc1Br)NCCSc1ccc(Br)cc1`: 18.4 µM (active); for `CC(NC(=O)c1ccc(Cl)cc1)C(=O)N1CCCCC1` (stereo not drawn): “inactive”.

Consider `S=c1[nH]nc(/C=C/c2ccccc2)o1`, for which the Potency result is “inactive”. For `COc1ccc(OC)c(NC(=O)c2cc(-c3cc(F)ccc3OCC3CCCO3)n[nH]2)c1` (stereo not drawn), the Potency is 9.2 µM (active). Take `CN(Cc1ccccc1)S(=O)(=O)c1nnc(NC(=O)c2ccccc2F)s1`: the Potency entry is “inactive”. In the case of `CC[n+]1cc(C)ccc1/C=C/c1ccc(N(C)C)cc1`, the Potency was 0.0259 µM (active).

Take `O=C(NC1CC1)C1CCCN(C(=O)NC2CCCCC2)C1` (stereo not drawn): the Potency result is “inactive”.

With `Cc1cccc(C)c1OCC(=O)NC(Cc1c[nH]c2ccccc12)C(=O)O` (stereo not drawn), the Potency result is “inactive”. The same measure for `CC(=O)c1ccc(N2CCN(CC(=O)Nc3ccccc3N3CCOCC3)CC2)cc1`: 10.3 µM (active). The same measure for `CC(C)(C)c1ccc(S(=O)(=O)NC(=O)C2(C)CCN2C(=O)CC2CC2)cc1` (stereo not drawn): “inactive”; for `CCC(=O)Nc1cc(C(F)(F)F)ccc1N1CCCC1`: “inactive”; for `CCOC(=O)Cc1cccc(-c2cc(CCCCCCc3ccc(O[C@H]4O[C@H](COC(C)=O)[C@@H](OC(C)=O)[C@H](OC(C)=O)[C@@H]4OC(C)=O)c(-c4cccc(CC(=O)OCC)c4)c3)ccc2O[C@H]2O[C@H](COC(C)=O)[C@@H](OC(C)=O)[C@H](OC(C)=O)[C@@H]2OC(C)=O)c1`: “inactive”.

As for `CC(C)C[C@H]1CN=C(Nc2ccccc2)N1CC1CCCCC1`, the Potency was 16.4 µM (active).

For the compound `CCOCc1nnc(NC(=O)CSc2ccc(C)cc2)s1`, the Potency result is “inactive”. For the compound `CC(C)(C)c1cc(=O)n2c(nc3ccccc32)[nH]1`, the Potency result was “inactive”. In the case of `Cc1cc(C(=O)N/N=C\C(Br)=C\c2ccccc2)c(C)o1`, the Potency is 16.4 µM (active). On to `O=C(Cn1nc(C(=O)O)c2ccccc2c1=O)Nc1ccc(F)cc1`, for which the Potency result was “inactive”. In the case of `COc1ccc(CN(C(=O)CSc2nnc(-c3ccc(OC)c(OC)c3)o2)c2ccc(F)cc2)cc1`, the Potency is 23.1 µM (active). The same measure for `CCOC(=O)C1(C)NC(c2ccco2)C2C(=O)N(c3ccccc3)C(=O)C21` (stereo not drawn): “inactive”. Turning to `Cn1c(SCC(=O)NC2CCCCC2)nnc1-c1cc2ccccc2o1`, the Potency result is “inactive”.

`CCOC(=O)N/N=C/c1cccnc1`: the Potency result was “inactive”. The value for `CC(C)(C)NC(=O)CN(C(=O)c1csnn1)c1ccccc1-c1ccccc1` was “inactive”; that for `Cc1noc(NS(=O)(=O)c2ccc(NC(=O)C34CCC(CC3)C4)cc2)c1C` was “inactive”; that for `Cn1c(=NC(=O)c2ccc3c(c2)OCCO3)sc2cc(S(C)(=O)=O)ccc21` was “inactive”.

With `CSCCC(NS(=O)(=O)/C=C/c1ccccc1)C(=O)N1CCC(C)CC1` (stereo not drawn), the Potency entry was “inactive”. For `CN(Cc1ccc(CNC[C@H]2O[C@@H](n3cnc4c(N)ncnc43)[C@H](O)[C@@H]2O)o1)S(C)(=O)=O`, the Potency entry is “inactive”.

Consider `CCC(=O)Nc1ccc2nc(SCC(=O)N3CCc4ccccc43)sc2c1`, for which the Potency was 10.3 µM (active). The value for `COc1ccc(CC(=O)Nc2c(C(N)=O)oc3ccccc23)cc1` was “inactive”; that for `CCN(CC)CCN1C(=O)C(=O)/C(=C(/O)c2ccccc2)C1c1ccccc1F` (stereo not drawn) was “inactive”.
